# Measurements from the supplement of paper PMC6555819.
# Test system: PPARg DBDmut:RXRa IVT, anti-PPARg (DBD mutation: PPARg1 K132A/R137A, NR concentration 270 nM, RXRa partner concentration 90 nM)
# Test: PBM binding z-score (relative to random genomic background probes); higher = stronger binding; sequences stand for … in GC…GCGATTGACAGCGTAGAATGAAGG
# How it was run: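 The probes on custom Agilent 4×180K protein-binding microarrays were double-stranded, with 34-nt variable regions bearing direct-repeat seeds, single-nucleotide variants, half-site ablations and random human genomic background sequences. Incubation lasted 1 h with ligand-free nuclear receptor dimers in PBS pH 7.4, 2% milk, 0.02% Triton X-100, 1 mM DTT, 0.2 mg/mL BSA and 0.4 mg/ml salmon testes DNA. Antibodies against each partner (one per run) detected bound dimers, and fluorescence scans were regression-normalized. Binding z-scores take the random background probes as reference.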
row,Sequence,PBM binding z-score
1,CGTCCAAGGTTAGAGAGGTCAGTGAATGCCGAGT,-1.21
2,TCTAGCTGGCCAGAGGGTCACTCAAGAGGTACGG,-1.57
3,TCTATTAGTTGAGTAGGGCAACCGAAACAGCGGA,0.301
4,GGAACGAGGGCAAAGTTGAGAGCATCTGTCGACG,0.813
5,CCTATGAGTTGACCATAAGGGCAACCGAAGCTCG,-0.849
6,CAAACTAGGTCACGAAAGGTCAAAGTAGAATGAC,2.85
7,GCTAGCAGGACATTTGGGTCACTCAATGACGGGC,-1.17
8,GCGACTGGGGCAAAGCAGGTTACCAAAAGGTTGG,-0.303
9,CCTAGTTCGTCAGGAGGTCACACACCGGATATGA,0.424
10,GCTGCTAGGTCAATTGATGGTCAGCTAAAGCTCG,-0.948
11,TCTTGTACATCAAAGGTTAAGAAAGCCGAAGCCT,1.53
12,ACTAGTTGGTCAGCTGACGTCACACACAATTCGG,0.728
13,ATATGTAGGTTATCGGGTCGTTCAGTTTGCGCAT,1.68
14,TCTTGTAGATCCATAGAGGTTAAGAAAGTGCGCT,1.1
15,TCTGCTAGGTCACCGATGGTCAGCTAATCTGCTA,0.945
16,AGTCAAAGTTCAGGACGAGCTAACGTAAAGCACG,0.323
17,ACTATGAGTTGACTTAGGGCAACCGATACGACGC,0.38
18,CCTACTGGGCCAAAAAGGTCATTGACGCCGATAA,-0.855
19,GCGACTGGGGCACCAGCAGGTTACCATAACTTAA,-0.601
20,TGTCAAAGTTCAAGGGTAACGTAAGTATCCACAC,1.78
21,CCTACTGGGTCAAAAAGGTCATTGATGCCGATAA,0.701
22,TTACCAGGGTGAGCTGAGGTCGTTGATCCAACTC,-1.02
